# The list is not random: actives were taken first. Their share in the collection is about 21%.
# ClpP mod: qHTS Assay for Activators of ClpP. Potency, µM (titrated, usually from 57.5 µM), inactives show at the highest dose activity change, negative = active. hit rate 1.9% among 340,000. purified B. subtilis ClpP, FRET peptide cleavage, 20 min. ATP-dependent Clp protease proteolytic subunit (Bacillus subtilis (strain 168)), P80244; active = well fitted falling curve with a large enough effect; inconclusive = small, poorly fitted or top-dose-only effect; inactive = no such curve, though single readings can be large or run the other way; note: potency is the fitted concentration of half-maximal effect; the source files actives as falling curves though it sought activators and does not explain the sign; nearly all actives have a fitted effect of over 65% in size
# Target sequence (P80244 whole entry, looked up): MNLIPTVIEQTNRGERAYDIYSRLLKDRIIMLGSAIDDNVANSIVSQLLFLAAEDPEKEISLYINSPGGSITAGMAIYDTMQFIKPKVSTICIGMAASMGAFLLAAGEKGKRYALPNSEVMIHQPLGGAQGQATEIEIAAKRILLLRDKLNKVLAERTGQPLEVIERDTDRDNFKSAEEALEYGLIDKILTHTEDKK
#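 ClpP 10 microg/mL final, pH 8 Tris/KCl buffer with BSA, glycerol, Tween-20; compound pinned in; FRET-FV substrate; RT 20 min; Ex320/Em430; ΔFRET vs ADEP 5.8 microM, DMSO, no enzyme.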
# DRD3 antagonist: blocks the human D3 dopamine receptor; P35462; D3R cells, DiscoveRx beta-arrestin luminescence, antagonist mode; hits give low values; max response, negative = inhibition, %; hit rate 2.5% among 360,000; AID 652054; in the data active = max response below about -50%; inconclusive = no clear call, values can overlap the other calls; note: % is set by controls: 0 for no effect and ±100 for the full control effect
# Target sequence (P35462 whole entry, looked up): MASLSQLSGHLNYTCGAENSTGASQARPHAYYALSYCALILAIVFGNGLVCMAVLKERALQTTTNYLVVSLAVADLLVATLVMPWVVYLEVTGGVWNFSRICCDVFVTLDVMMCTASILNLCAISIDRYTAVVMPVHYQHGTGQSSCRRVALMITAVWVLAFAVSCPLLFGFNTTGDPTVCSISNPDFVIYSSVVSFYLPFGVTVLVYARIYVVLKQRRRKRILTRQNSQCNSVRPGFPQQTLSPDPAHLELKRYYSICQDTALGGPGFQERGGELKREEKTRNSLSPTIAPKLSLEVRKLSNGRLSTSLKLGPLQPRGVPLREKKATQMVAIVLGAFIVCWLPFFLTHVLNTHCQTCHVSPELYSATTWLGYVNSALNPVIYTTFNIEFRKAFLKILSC
#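 Cells expressing the human receptor were seeded at 1500 cells/well, incubated overnight at 37 degrees C in 5% CO2, then exposed to library compounds with dopamine controls for 90 minutes at 37 degrees C before luminescent detection.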
# TDP1 cell CPT: growth inhibition of DT40 Tdp1-/-;hTDP1 cells with camptothecin (screen for TDP1 inhibitors). chicken DT40 Tdp1-/-;hTDP1 cells + 20 nM CPT, ATP luminescence, 48 h. Potency, µM (highest dose often 46.2 µM), inactives show at the top dose activity change, negative = growth inhibition, hits mostly inhibitors. hit rate 12% among 420,000; note: potency is the fitted concentration of half-maximal effect; % is set by controls: 0 for no effect and ±100 for the full control effect; nearly all actives have a fitted effect of over 55% in size
#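 Chicken DT40 Tdp1-/- cells stably complemented with human TDP1 were seeded at 400 cells/well in medium containing 20 nM camptothecin, exposed to pin-transferred compounds, and grown at 37 °C for at least 48 hr. Viability was read as ATP luminescence.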
# D3 ag: agonists of human D3 dopamine receptor. P35462. D3R DiscoveRx beta-arrestin cells, luminescence, 90 min. max activation, %. hit rate 0.58% among 410,000; in the data active = max activation above about 30%; note: 0% is about no effect
#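 Cells at 1500/well, incubated overnight, then treated with pinned compounds (dopamine as control) for 90 min at 37 degrees C. DiscoveRx reagent added for 30 - 60 minutes at room temperature; luminescence read.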
# IL1B secr inh: inflammasome signaling inhibition, IL-1 beta readout | activity change, % at 57.5 µM | hit rate 4.7% among 360,000 | THP-1 LPS/ATP IL-1B secretion, AlphaLISA, 16 h; hits give low values | AID 743279; in the data active = activity change below about -50%; inconclusive = mostly about -30% to -49%; note: % is set by controls: 0 for no effect and ±100 for the full control effect
#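 THP-1 cells pretreated 1 hr with compounds (up to 57.5 uM final), then stimulated with LPS (250 ng/mL final) plus ATP (1.25 mM final); secreted IL-1B measured by AlphaLISA after 16 hr, decreased signal indicating inhibition.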
# TDP1 cell noCPT: qHTS for Inhibitors of human tyrosyl-DNA phosphodiesterase 1 (TDP1): qHTS in cells in absence of CPT; DT40 Tdp1-/- hTDP1 cells, no CPT, ATP luminescence, 48 h; Potency, µM (top dose mostly 46.2 µM), for inactives: at the top dose activity change, negative = growth inhibition, usual class: inhibitors; hit rate 15% among 420,000; note: potency is the fitted concentration of half-maximal effect; % is set by controls: 0 for no effect and ±100 for the full control effect; nearly all actives have a fitted effect of over 55% in size
#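 Chicken DT40 Tdp1-/- cells complemented with human TDP1, screened without camptothecin (DMSO vehicle only), 400 cells/well. Compounds pin-transferred, cells incubated at 37 °C for at least 48 hr. Growth read as ATP-dependent luminescence (CellTiter-Glo, 30 min at RT).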
# * hit, by the source's call; ? = inconclusive; · = no result shown. Unless noted, calls come from the whole dose curve; as a rule, active = well fitted inhibition curve with a large enough effect; inconclusive = small, poorly fitted or top-dose-only effect; inactive = flat fitted curve, though single readings scatter.
SMILES,ClpP mod,DRD3 antagonist,TDP1 cell CPT,D3 ag,IL1B secr inh,TDP1 cell noCPT
CN(Cc1nc(-c2cccnc2)no1)S(=O)(=O)c1ccccc1,0%,4,-16%,-4,2,-14%
O=C(Nc1cc(Cl)cc(Cl)c1)c1ccc(F)c(S(=O)(=O)N2CCc3ccccc32)c1,-17%,·,5.8µM*,-5,·,9.2µM*
COc1ccc(N2CCN(C(=O)CCC(=O)N3Cc4ccccc4Oc4ncccc43)CC2)cc1,·,4,6%,-11,-13,?
C[C@H](NC(=O)c1cc2c(cn1)[nH]c1ccccc12)C(=O)O,·,4,?,11,13,?
CN(CC(=O)Nc1ccc(F)cc1)C(=O)COc1ccccc1Cc1ccccc1,-3%,-16,?,-25,-69*,?
COc1ccc(CCN2C(=O)CSC2=Nc2ccc(C)cc2C)cc1OC,1%,15,23µM*,9,15,23µM*
O=C(Nc1ccccn1)c1ccc(Br)c(S(=O)(=O)N2CCCCC2)c1,13µM*,-6,-1%,-6,-2,?
CC(Oc1ccc(Cl)cc1Cl)c1nc(-c2ccc(NC(=O)c3cccnc3)cc2)no1 (centres undefined),20%,34,5.8µM*,9,-12,5.8µM*
CC(C)(C)NS(=O)(=O)c1ccc(CCC(=O)Nc2cc(Cl)ccc2Oc2ccccc2)cc1,-4%,1,?,1,-63*,?
O=c1c(-c2ccc(F)cc2)nc2cnc(N3CCNCC3)nc2n1-c1ccccc1,·,·,15µM*,·,·,?
Nc1nc(CN2CCN(c3ccccc3)CC2)nc(Nc2ccc(Cl)cc2)n1,-1%,2,?,-5,?,?
COc1ccc(-c2cnc(N)n2C)cc1,-2%,1,-14%,-1,-18,?
Cc1cc(C)n(-c2ccc(C(=O)OCC(=O)Nc3ccc(S(=O)(=O)N4CCCCC4)cc3)cc2)n1,?,16,23µM*,-1,-12,?
COc1ccc(CC(N)c2csc(NC(=O)c3ccc(OC)cc3)n2)cc1 (centres undefined),-5%,-8,16µM*,-5,?,21µM*
O=C(NCc1ccc2c(c1)OCO2)C12CN(Cc3ccccc3)CC1C(c1cccc([N+](=O)[O-])c1)=NO2 (centres undefined),-1%,-1,?,3,?,?
C=CCNc1nc2ccccc2nc1NS(=O)(=O)c1ccc(Cl)cc1,-9%,23,?,15,33,?
N#CC[n+]1cc(-c2ccc(Cl)cc2)n2c1CCC2,0%,5,-5%,-13,17,0%
CCOc1ccc(NC(=O)CN(C)C(=O)c2cccnc2SC)cc1OCC,1%,-4,-17%,-1,0,-11%
CCOC(=O)N1CCC(NC(=O)c2ccc3c(c2)N(Cc2ccc(Cl)cc2)C(=O)c2ccccc2S3(=O)=O)CC1,-4%,·,?,-2,·,23µM*
Oc1c(Cl)cc(CN2CCOCC2)c2cccnc12,0%,?,0.65µM*,-8,95,1µM*
Cc1ccc(C2C(C#N)=C(N)Oc3c2c(=O)n(C)c(=O)n3C)cc1 (centres undefined),3%,-4,-5%,-2,-8,-9%
COc1ccc(NC(=O)C2(C)CCN2CC2CCCCC2)cc1OC (centres undefined),-3%,44,?,-7,-12,15µM*
COc1cccc2c1-c1c(O)cccc1C2=O,2%,-4,3%,-1,-20,4%
COc1ccccc1CCNC(=O)c1cc2c(=O)n3cccc(C)c3nc2n1C,-3%,·,-26%,9,·,-27%
CC(C)C(NC(=O)c1c(F)cccc1F)C(=O)NC1CC(C)(C)NC(C)(C)C1 (centres undefined),·,7,1%,-2,8,-17%
SMILES,ClpP mod,DRD3 antagonist,TDP1 cell CPT,D3 ag,IL1B secr inh,TDP1 cell noCPT
CCOC(=O)CN1CCS(=O)(=O)CC1,-3%,-9,-11%,-1,?,11%
COc1ccc(CCNC(=O)c2nc(SCc3ccccc3F)ncc2Cl)cc1OC,-4%,·,18µM*,-12,·,23µM*
COc1ccc(C=NN=C2c3ccccc3-c3ccccc32)cc1OC,1%,28,?,28,-22,23µM*
CCCCn1c(N)c(N(CCOC)C(=O)c2cc(CC)c(C)s2)c(=O)[nH]c1=O,-11%,-1,1%,7,2,-2%
COc1ccc(CNC(=O)C2CCN(S(=O)(=O)c3cn(C)cn3)CC2)cc1,2%,·,10%,2,·,-2%
Cc1ccccc1OCC(=O)NNC(=O)C1CCN(c2ncnc3sc(C)c(C)c23)CC1,-1%,4,23µM*,20,7,26µM*
Cc1cc(=O)c2c(o1)C(=O)c1occc1C2=O,3%,-28,18µM*,-10,0,15µM*
CC1(c2ccc3noc(-c4ccc(Cl)cc4)c3c2)OCCO1,-3%,-13,?,-5,-15,?
O=S1(=O)C=C(Sc2nc3cc(Cl)ccc3o2)c2ccccc21,-2%,-77*,0.58µM*,-16,-119*,0.46µM*
COc1ccc(Cl)cc1N(CC(=O)N(C)C)S(=O)(=O)c1ccc(C)c([N+](=O)[O-])c1,0%,7,?,1,20,21µM*
COc1ccc(OCc2cc(C(=O)NCCN3CCCc4ccccc43)no2)c(Cl)c1,-3%,18,15µM*,5,-3,18µM*
O=C(Nc1nnc(N2CCCCCC2)s1)Nc1ccccc1C(F)(F)F,2%,·,-5%,5,·,-30%
CCOC(=O)CNC(=O)c1cccnc1Oc1ccc(Cl)cc1,-1%,24,7%,1,2,9%
COc1ccc(NC(=O)c2ccc(OC)c(S(=O)(=O)N3CCCCC3C)c2)cn1 (centres undefined),2%,19,?,3,62,-24%
COc1ccc(Nc2nnc(SC(C(=O)Nc3cc(C)ccc3C)c3ccccc3)s2)cc1 (centres undefined),·,10,?,-2,3,21µM*
CCOc1cc2[nH]c(=O)n(CCCCCC(=O)NCc3ccco3)c(=O)c2cc1OCC,22µM*,2,?,-3,10,-26%
O=C(Cn1cc(SCc2c(F)cccc2Cl)c2ccccc21)N1CCCC1,?,·,?,-8,·,7.3µM*
CCCCCCC[n+]1c(/C=C/c2ccc(N(C)C)cc2)sc2ccccc21,2%,·,0.16µM*,·,·,0.28µM*

# High-throughput results from PubChem BioAssay.
